Assay results as given in PubChem BioAssay (NCATS).
Records with an inconclusive call do not appear. Active and inactive are the calls of the source. Unless noted, the call rests on the fitted dose curve; in most records, active means well fitted curve in the direction sought with a large enough effect; inconclusive means small, poorly fitted or top-dose-only effect, or another doubt; inactive means no such curve, though single readings can be large; an effect the other way counts as inactive or inconclusive.

Legend:
[1] = AP1 Signaling Pathway (AID 357; active means well fitted curve in either direction with a large enough effect, not every such curve was filed as active;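 further: ME-180 reporter cells stimulated with EGF at its EC50 level; on the % scale 0 is the no-effect control and ±100 the full control effect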); settings: ME-180 AP-1-bla reporter, EGF-induced, beta-lactamase ratio, 5 h; at 7.69 µM (top of the series) unless noted
How it was run: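 A ratiometric CCF4 readout (405 nm excitation; 460 and 530 nm emission) quantified AP-1-driven beta-lactamase in ME-180 cells after 5 h with compound and EC50 EGF; AC50 values were derived for activators and inhibitors.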

[2] = molecular target: Cytochrome P450 1A2 (Homo sapiens) (UniProt P05177); assay: p450-cyp1a2 (AID 410; calls by dose curve;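 further: -100% = full effect of reference inhibitor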)
Chain of Cytochrome P450 1A2 (Homo sapiens) (P05177 whole entry, looked up): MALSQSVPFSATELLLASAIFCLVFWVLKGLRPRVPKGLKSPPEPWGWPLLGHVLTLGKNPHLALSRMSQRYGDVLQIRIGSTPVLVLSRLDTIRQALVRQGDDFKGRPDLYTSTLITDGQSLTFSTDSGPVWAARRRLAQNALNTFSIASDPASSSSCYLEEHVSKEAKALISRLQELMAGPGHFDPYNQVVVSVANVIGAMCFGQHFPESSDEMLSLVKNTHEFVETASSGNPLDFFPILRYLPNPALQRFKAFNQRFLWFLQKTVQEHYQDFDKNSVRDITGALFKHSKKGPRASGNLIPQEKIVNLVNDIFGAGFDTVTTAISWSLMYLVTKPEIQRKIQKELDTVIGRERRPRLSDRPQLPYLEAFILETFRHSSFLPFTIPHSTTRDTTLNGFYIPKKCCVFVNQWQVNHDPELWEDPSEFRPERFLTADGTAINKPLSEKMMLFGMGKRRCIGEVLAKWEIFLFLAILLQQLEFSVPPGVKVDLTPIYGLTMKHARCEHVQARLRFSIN
How it was run: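 O-Demethylation of luciferin 6' methyl ether by human CYP1A2 is monitored as luciferase luminescence. Substrate sits at Km (100uM); enzyme is 20nM. Values are scaled to 57 uM furafylline as maximal inhibition.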

[3] = NFAT Signaling Pathway (AID 444; active means well fitted curve in either direction with a large enough effect, not every such curve was filed as active;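 further: carbachol stimulus at about its EC50 of 1 µM final; on the % scale 0 is the no-effect control and ±100 the full control effect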); settings: Jurkat NFAT-bla M1, carbachol, beta-lactamase ratio, 5 h; at 7.69 µM (top of the series) unless noted
How it was run: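 Jurkat cells carrying an NFAT-driven β-lactamase reporter and co-transfected muscarinic M1 receptor were treated with compound plus carbachol (1 uM final, an EC50 level) for 5 h at 37 °C. CCF4 loading followed for 1 h at RT; 460/530 nm ratio gave %activity.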

[4] = Stat Signaling Pathway (AID 446; active means well fitted curve in either direction with a large enough effect, not every such curve was filed as active;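 further: ME-180 cervical cancer cells given 40 pM IL-6 alongside compound; SIE-controlled beta-lactamase reporter measured as 460/530 nm FRET emission ratio; on the % scale 0 is the no-effect control and ±100 the full control effect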); settings: ME-180 (cervical carcinoma) SIE beta-lactamase reporter, IL-6 stimulated, 5 h; at 7.69 µM (top of the series) unless noted
How it was run: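 FRET read-out (405 nm excitation, 460/530 nm emission) of a beta-lactamase reporter under a STAT-inducible element in ME-180 cervical carcinoma cells. Cells with compound receive 40 pM IL-6 for 5 h. Values are normalised to AC90 stimulation and AC90 JAK-inhibitor controls.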

[5] = molecular target: Glucocorticoid receptor (Homo sapiens) (UniProt P04150); assay: GR-GFP Redistribution (AID 450;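 active means compounds whose dose series gives a full or clear partial fitted curve of increased nuclear translocation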; further: potency means the concentration at half of the fitted maximal effect); settings: U2OS GR-GFP nuclear translocation, laser cytometry, 2 h
Chain of Glucocorticoid receptor (Homo sapiens) (P04150 whole entry, looked up, the tested form may be a part): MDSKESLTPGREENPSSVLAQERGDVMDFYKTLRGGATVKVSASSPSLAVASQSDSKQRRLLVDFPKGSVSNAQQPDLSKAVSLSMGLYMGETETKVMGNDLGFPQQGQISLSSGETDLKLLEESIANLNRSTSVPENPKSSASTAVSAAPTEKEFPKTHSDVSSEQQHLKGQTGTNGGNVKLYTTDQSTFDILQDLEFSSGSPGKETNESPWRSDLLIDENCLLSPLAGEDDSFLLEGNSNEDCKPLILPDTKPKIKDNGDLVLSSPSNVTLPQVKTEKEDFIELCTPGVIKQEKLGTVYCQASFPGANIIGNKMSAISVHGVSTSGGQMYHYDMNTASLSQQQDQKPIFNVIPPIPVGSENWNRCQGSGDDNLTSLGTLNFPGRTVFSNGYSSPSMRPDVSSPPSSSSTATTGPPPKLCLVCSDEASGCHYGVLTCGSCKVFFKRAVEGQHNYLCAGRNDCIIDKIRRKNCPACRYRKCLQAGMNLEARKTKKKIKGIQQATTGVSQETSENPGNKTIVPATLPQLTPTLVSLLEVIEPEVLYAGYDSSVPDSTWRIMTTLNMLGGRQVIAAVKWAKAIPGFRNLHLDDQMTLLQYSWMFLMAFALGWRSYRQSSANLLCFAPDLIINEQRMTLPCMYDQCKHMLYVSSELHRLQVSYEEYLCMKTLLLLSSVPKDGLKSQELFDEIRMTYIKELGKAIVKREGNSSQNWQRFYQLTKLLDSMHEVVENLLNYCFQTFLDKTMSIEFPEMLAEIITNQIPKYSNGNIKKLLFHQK

[6] = molecular target: Glucocorticoid receptor (Homo sapiens) (UniProt P04150); assay: GR-EFC Redistribution (AID 451; calls by dose curve; further: potency means the concentration at half of the fitted maximal effect); settings: CHO-K1 GR-EFC translocation, beta-gal luminescence, 2 h
How it was run: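 CHO-K1 cells stably expressing nuclear-localized β-gal enzyme acceptor and GR fused C-terminally to the enzyme donor fragment; ligand-driven nuclear translocation restores β-gal by complementation. Compounds titrated up to 46 uM final, 2 h at 37 °C; luminescence read.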

[7] = molecular target: 3',5'-cyclic-AMP phosphodiesterase 4B (Homo sapiens) (UniProt Q07343); assay: qHTS Assay for Inhibitors of PDE-IV (AID 607; active means well fitted activation curve with a large enough effect in the main read-out, with a control signal flat, not every such curve was filed as active; further: % of control where 0% means no effect)
Chain of 3',5'-cyclic-AMP phosphodiesterase 4B (Homo sapiens) (Q07343 whole entry, looked up): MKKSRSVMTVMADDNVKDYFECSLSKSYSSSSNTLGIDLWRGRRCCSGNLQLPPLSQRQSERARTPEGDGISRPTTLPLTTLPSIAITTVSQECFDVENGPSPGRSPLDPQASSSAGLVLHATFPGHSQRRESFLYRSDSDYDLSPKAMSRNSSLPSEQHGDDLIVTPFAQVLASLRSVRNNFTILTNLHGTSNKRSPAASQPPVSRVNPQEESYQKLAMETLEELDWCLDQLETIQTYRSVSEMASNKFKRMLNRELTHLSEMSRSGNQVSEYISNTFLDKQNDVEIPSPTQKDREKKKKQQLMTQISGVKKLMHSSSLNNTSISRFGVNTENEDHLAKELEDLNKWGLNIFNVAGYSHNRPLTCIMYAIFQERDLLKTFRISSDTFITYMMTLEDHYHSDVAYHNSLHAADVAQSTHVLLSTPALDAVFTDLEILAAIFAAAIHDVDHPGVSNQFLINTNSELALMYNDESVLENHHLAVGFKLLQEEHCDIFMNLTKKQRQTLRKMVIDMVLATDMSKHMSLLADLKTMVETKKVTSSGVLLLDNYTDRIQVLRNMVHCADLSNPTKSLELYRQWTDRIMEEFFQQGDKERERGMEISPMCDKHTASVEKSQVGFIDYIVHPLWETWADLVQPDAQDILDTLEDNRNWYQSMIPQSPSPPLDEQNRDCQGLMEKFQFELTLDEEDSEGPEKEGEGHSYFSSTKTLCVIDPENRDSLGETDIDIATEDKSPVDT
How it was run: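 Cell-based read-out of cAMP via a modified cyclic nucleotide-gated channel and membrane potential dye (535/590 nm) in HEK293 cells expressing PDE4 endogenously. Compounds tested up to 22.9 uM final; 100 uM RO 20-1724 reference.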

[8] = molecular target: Guanine nucleotide-binding protein G(i) subunit alpha-1 (Homo sapiens) (UniProt P63096); assay: qHTS Assay for Inhibitors of RGS12 GoLoco Motif Activity (Green Fluorophore) (AID 879);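 further: 0% = labeled peptide with Gαi1 and full inhibition = labeled peptide alone without protein; negative values mean loss of peptide binding seen as reduced polarization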
Chain of Guanine nucleotide-binding protein G(i) subunit alpha-1 (Homo sapiens) (P63096 whole entry, looked up): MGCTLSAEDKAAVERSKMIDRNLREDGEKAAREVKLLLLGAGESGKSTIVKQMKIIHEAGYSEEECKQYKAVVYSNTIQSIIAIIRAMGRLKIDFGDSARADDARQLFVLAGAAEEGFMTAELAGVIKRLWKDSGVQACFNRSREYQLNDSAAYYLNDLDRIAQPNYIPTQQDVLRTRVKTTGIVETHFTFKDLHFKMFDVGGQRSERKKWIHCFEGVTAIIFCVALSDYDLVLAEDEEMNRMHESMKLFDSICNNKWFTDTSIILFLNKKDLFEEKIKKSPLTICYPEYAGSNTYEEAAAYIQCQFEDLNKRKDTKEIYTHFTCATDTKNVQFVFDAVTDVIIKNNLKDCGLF
How it was run: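 A drop in FITC polarization marked displacement of the FITC-tagged RGS12 GoLoco peptide (10 nM) from Gαi1 (50 nM). Compounds were incubated 10 min at room temperature in Tris pH 7.5 buffer containing 150 mM NaCl, 0.1 mM GDP and 0.05% NP40; unlabeled peptide titration served as control.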

[9] = molecular target: Cytochrome P450 3A4 (Homo sapiens) (UniProt P08684); assay: qHTS Assay for Activators of Cytochrome P450 3A4 (AID 885); further: nearly all actives have a fitted effect of over 65% in size
How it was run: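 Luminescent readout of luciferin formed from 25 uM Luciferin-PPXE (KM level) by 20 nM CYP3A4 in 200 mM KPO4, with 60 min NADPH-driven reaction at room temperature after 10 min compound exposure. Ketoconazole (57 uM) defined 100% inhibition.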

[10] = qHTS Assay for Identification of Small Molecule Antagonists for NFkB Signaling Pathway (AID 895; active means well fitted inhibition curve with a large enough effect in the signal ratio, with a control signal flat, not every such curve was filed as active; the % refers to the signal ratio; further: on the % scale 0 is the no-effect control and ±100 the full control effect)
How it was run: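 NFkB-bla ME-180 cervical carcinoma cells with beta-lactamase reporter under NFkB response element; compounds added, then TNF alpha at 10 pM final (EC50), 5 h at 37 C. LiveBLAzer substrate 2 h, room temperature; emission 460/530 nm at 405 nm excitation.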

[11] = qHTS Assay for Identification of Small Molecule Agonists for Thrombopoietin (TPO) Signaling Pathway (AID 917); further: on the % scale 0 is the no-effect control and ±100 the full control effect
How it was run: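 Luciferase reporter (Glycoprotein IIb promoter) in IL-3-deprived Ba/F3 cells carrying human TPO receptor; compounds co-added with 26 pM TPO, incubated 24 h, 37 C. Steadylite luminescence measured after 10 min.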

[12] = molecular target: Muscarinic acetylcholine receptor M1 (Rattus norvegicus) (UniProt P08482); assay: qHTS Assay for Antagonists of Acetylcholine Muscarinic M1 Receptor: Measurement of IP-One Response (AID 944); further: nearly all actives have a fitted effect of over 75% in size
Chain of Muscarinic acetylcholine receptor M1 (Rattus norvegicus) (P08482 whole entry, looked up): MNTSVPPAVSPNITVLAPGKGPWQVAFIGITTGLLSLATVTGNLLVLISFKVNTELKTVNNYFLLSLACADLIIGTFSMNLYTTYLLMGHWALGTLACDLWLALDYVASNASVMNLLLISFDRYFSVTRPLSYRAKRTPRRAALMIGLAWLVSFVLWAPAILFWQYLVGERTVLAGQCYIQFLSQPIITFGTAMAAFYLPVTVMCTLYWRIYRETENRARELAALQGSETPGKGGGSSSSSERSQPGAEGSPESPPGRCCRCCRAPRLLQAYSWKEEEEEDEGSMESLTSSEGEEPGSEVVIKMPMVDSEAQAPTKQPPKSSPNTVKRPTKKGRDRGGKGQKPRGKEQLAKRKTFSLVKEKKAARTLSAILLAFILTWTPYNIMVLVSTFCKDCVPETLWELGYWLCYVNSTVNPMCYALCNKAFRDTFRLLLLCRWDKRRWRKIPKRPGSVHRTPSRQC
How it was run: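 Antagonist mode with rat M1 receptor transfected into CHO cells. Compound is added first for 10 min, carbachol at its EC80 follows for 30 min, and lysis reagents then allow TR-FRET detection of accumulated IP1.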

[13] = molecular target: Pyruvate kinase (Leishmania mexicana) (UniProt Q27686); assay: qHTS Validation Assay for Inhibitors of Leishmania Mexicana Pyruvate Kinase (AID 945);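 further: 0% = DMSO only neutral control wells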
Chain of Pyruvate kinase (Leishmania mexicana) (Q27686 2-499 E452W): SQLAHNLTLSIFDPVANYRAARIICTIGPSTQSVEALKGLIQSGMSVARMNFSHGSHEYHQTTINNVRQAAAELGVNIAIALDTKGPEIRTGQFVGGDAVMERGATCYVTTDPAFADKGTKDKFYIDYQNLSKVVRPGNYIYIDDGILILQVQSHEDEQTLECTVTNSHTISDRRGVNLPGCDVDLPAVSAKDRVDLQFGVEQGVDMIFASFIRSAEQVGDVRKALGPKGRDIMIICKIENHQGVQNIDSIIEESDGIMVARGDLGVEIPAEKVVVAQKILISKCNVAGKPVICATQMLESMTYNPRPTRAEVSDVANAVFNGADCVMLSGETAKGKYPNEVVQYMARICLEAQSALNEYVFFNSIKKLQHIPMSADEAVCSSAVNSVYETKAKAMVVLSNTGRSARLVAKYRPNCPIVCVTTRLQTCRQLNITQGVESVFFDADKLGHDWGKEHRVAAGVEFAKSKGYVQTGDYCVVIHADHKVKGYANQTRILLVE
How it was run: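 Eight-point qHTS titrations in triplicate, data normalized to DMSO neutral control. Reaction: 0.2 nM LmPYK E451W mutant, 0.5 mM PEP, 0.1 mM ADP, 7 mM MgCl2, pH 7.2, one hour at room temperature; luminescent ATP detection.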

[14] = molecular target: Pyruvate kinase PKM (Homo sapiens) (UniProt P14618); assay: qHTS Assay for Activators of Human Muscle Pyruvate Kinase (AID 954; active means well fitted curve in the direction sought with a large enough effect, not every such curve was filed as active;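 further: 0% = uninhibited enzyme and -100% = no enzyme or full thiadiazolimine inhibition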)
Chain of Pyruvate kinase PKM (Homo sapiens) (P14618 whole entry, looked up): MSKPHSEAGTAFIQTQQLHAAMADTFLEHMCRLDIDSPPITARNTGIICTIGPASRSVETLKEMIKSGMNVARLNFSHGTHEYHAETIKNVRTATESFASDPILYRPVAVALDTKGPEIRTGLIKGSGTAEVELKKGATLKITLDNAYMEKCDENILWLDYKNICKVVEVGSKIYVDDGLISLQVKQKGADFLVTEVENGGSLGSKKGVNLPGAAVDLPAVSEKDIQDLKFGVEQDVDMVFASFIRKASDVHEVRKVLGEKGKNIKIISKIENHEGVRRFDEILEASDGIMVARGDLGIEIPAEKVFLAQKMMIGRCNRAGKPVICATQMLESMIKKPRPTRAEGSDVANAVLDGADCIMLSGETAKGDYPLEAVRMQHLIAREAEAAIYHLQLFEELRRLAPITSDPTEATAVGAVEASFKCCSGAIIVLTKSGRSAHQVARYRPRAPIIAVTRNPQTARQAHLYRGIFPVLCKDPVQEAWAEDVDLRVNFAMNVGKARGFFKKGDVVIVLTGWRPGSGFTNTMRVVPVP
How it was run: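 ATP production by PKM2 detected via luciferase luminescence after 1 h room-temperature reaction (0.1 nM enzyme, PEP at Km 0.5 mM, ADP 0.1 mM, pH 7.2 imidazole buffer). Inhibition scaled to no-enzyme control; activation referenced to 0.3 nM enzyme wells.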

[15] = molecular target: Alpha-galactosidase (Coffea arabica) (UniProt Q42656); assay: Counterscreen for Glucocerebrosidase Inhibitors: qHTS Assay for Coffee Bean alpha-Galactosidase at pH 4.5 (AID 957);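 further: plate controls were enzyme alone for no effect and no enzyme for full effect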
Chain of Alpha-galactosidase (Coffea arabica) (Q42656 whole entry, looked up): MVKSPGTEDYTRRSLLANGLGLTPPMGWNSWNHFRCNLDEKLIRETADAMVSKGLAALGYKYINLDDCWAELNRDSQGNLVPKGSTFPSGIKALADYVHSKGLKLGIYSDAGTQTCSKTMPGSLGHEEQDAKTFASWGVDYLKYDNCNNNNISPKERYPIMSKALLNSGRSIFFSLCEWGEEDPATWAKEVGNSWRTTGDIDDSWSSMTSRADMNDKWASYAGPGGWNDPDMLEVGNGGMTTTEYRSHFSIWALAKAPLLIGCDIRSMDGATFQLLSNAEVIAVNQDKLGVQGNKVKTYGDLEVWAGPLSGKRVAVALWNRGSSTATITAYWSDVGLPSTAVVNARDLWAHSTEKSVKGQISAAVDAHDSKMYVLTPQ
How it was run: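 Enzyme is added first (2 nM final), then compounds titrated from 0.7 nM to 77 uM, then 80 uM 4-methylumbelliferyl alpha-D-galactopyranoside; after 20 min at room temperature a pH 10 NaOH/glycine stop precedes fluorescence reading at 365/440 nm.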

[16] = molecular target: Alpha-galactosidase A (Homo sapiens) (UniProt P06280); assay: Counterscreen for Glucocerebrosidase Inhibitors: qHTS Assay for Human alpha-Galactosidase at pH 4.5 (AID 992); further: 0% is about no effect
Chain of Alpha-galactosidase A (Homo sapiens) (P06280 whole entry, looked up): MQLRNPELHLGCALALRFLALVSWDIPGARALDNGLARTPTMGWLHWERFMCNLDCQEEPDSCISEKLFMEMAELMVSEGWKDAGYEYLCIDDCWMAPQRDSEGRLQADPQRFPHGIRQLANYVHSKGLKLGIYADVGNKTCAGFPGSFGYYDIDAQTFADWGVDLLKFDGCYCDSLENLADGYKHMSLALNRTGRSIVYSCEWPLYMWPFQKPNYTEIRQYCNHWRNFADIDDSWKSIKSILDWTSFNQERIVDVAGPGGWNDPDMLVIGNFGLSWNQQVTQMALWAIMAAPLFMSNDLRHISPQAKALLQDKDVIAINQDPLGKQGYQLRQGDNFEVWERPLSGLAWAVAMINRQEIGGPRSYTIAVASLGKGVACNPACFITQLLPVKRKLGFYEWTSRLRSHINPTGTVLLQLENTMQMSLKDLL
How it was run: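 Fluorogenic 1536-well qHTS at pH 4.5 (citrate, Tween-20): 2 nM enzyme, 80 uM 4-MU-alpha-galactoside, 20 min room temperature, NaOH/glycine stop. Titration 0.7 nM to 77 uM, data normalized to no-enzyme and full-activity controls, Hill-fitted AC50.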

[17] = molecular target: alpha-glucosidase (Oryza sativa, rice) (UniProt Q653V4); assay: Counterscreen for Glucocerebrosidase Inhibitors: qHTS Assay for Rice alpha-Glucosidase at pH 5.0 (AID 997);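 further: 0% = full activity with enzyme and -100% = basal without enzyme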
How it was run: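 Endpoint fluorogenic assay at pH 5.0: compounds (0.7 nM to 77 uM) titrated against 4 nM rice enzyme and 400 uM 4-MU-alpha-glucoside for 20 min at room temperature; NaOH/glycine stop, read ex 365/em 440 nm, Hill-fitted AC50.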

[18] = molecular target: Alpha-galactosidase (Coffea arabica) (UniProt Q42656); assay: Counterscreen for Glucocerebrosidase Inhibitors: qHTS Assay for Coffee Bean alpha-Galactosidase at pH 5.9 (AID 998);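 further: plate controls were uninhibited enzyme for no effect and no-enzyme basal signal for full effect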
How it was run: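 In 50 mM citric acid pH 5.9 with 0.005% Tween-20, coffee bean enzyme hydrolyses 80 uM 4-MU alpha-D-galactopyranoside over 20 min at RT. Activity is normalized to controls; AC50 comes from Hill-modelled concentration-response data.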

[19] = molecular target: Mitogen-activated protein kinase 10 (Mus musculus) (UniProt Q61831); assay: JNK3 AlphaScreen Assay (AID 530; active means well fitted curve in either direction with a large enough effect, not every such curve was filed as active)
How it was run: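 Phosphorylation of biotinylated GST-cJun(1-79) at Ser73 is measured by AlphaScreen proximity luminescence. Enzyme is JNK3 in HepG2 lysates activated with interleukin-1beta and tumor necrosis factor alpha; ATP is 10 uM final.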

[20] = molecular target: Ubiquitin carboxyl-terminal hydrolase 1 (Homo sapiens) (UniProt O94782); assay: Inhibitors of USP1/UAF1: Pilot qHTS (AID 504865);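 further: rhodamine fluorescence freed from ubiquitin-rhodamine substrate followed over time; top concentration of the series differs between compounds; on the % scale 0 is the no-effect control and ±100 the full control effect; nearly all actives have a fitted effect of over 35% in size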
How it was run: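 Deubiquitinase activity followed as kinetic rhodamine fluorescence release from 150 nM Ub-Rho. 1 nM USP1/UAF1 with compound, after 15 min room-temperature preincubation, in HEPES pH 7.8 buffer containing TCEP, EDTA, BSA and Tween-20.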

[21] = molecular target: Cytochrome P450 2C9 (Homo sapiens) (UniProt P11712); assay: qHTS Assay for Inhibitors and Substrates of Cytochrome P450 2C9 (AID 883); further: on the % scale 0 is the no-effect control and ±100 the full control effect; nearly all actives have a fitted effect of over 60% in size
How it was run: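 CYP2C9 deoxyluciferin hydroxylation, 37C, 60 min with NADPH regeneration; 10nM enzyme, 100uM Luciferin-H (KM). Glo detection reagent stopped reaction; luminescence normalized to sulphaphenazole (57uM) full inhibition.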

[22] = molecular target: Cytochrome P450 2D6 (Homo sapiens) (UniProt P10635); assay: qHTS Assay for Inhibitors and Substrates of Cytochrome P450 2D6 (AID 891);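 further: luciferin methyl ether substrate demethylated by CYP2D6 with NADPH regeneration; on the % scale 0 is the no-effect control and ±100 the full control effect; nearly all actives have a fitted effect of over 60% in size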
How it was run: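 Luminescent read-out of luciferin formed by 5 nM human CYP2D6 demethylating 30 uM Luciferin-ME EGE (Km level) over 60 min at room temperature after NADPH regeneration addition. Data normalized to full inhibition by 1.43 uM quinidine.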

[23] = molecular target: Cytochrome P450 2C19 (Homo sapiens) (UniProt P33261); assay: qHTS Assay for Inhibitors and Substrates of Cytochrome P450 2C19 (AID 899); further: on the % scale 0 is the no-effect control and ±100 the full control effect; nearly all actives have a fitted effect of over 60% in size
How it was run: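 In 50mM KPO4, the reaction held 5nM enzyme and KM-level (10uM) Luciferin-H EGE; it ran 60 min at 37C after NADPH regeneration and a 10 min compound preincubation. Luminescence values were scaled to 57uM ketoconazole as complete inhibition.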

[24] = molecular target: Muscarinic acetylcholine receptor M1 (Rattus norvegicus) (UniProt P08482); assay: qHTS Assay for Antagonists of Acetylcholine Muscarinic M1 Receptor: Kinetic Measurement of Intracellular Calcium Response (AID 943);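 further: Fluo-4 calcium signal as peak divided by basal fluorescence over 4 min; nearly all actives have a fitted effect of over 75% in size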
How it was run: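 Antagonism is measured as inhibition of the carbachol-evoked calcium rise in CHO cells transfected with rat M1. Cells are dye-loaded, exposed to compound for 10 min, then stimulated with 100 nM carbachol (EC80).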

NC[C@H](O)c1cc(O)c(O)cc1F
inactive: activity change, negative = inhibition [1] -2.42% [at 38 µM] | Potency [2] | activity change, negative = inhibition [3] 4.54% [at 38 µM] | activity, negative = inhibition [4] 10.9% [at 38 µM] | Potency [5] > 46 µM | Potency [6] > 46 µM | outcome [7] | outcome [8] | Potency [9] | Potency [10] | outcome [11] | Potency [12] | outcome [13] | outcome [14] | outcome [15] | outcome [16] | outcome [17] | outcome [18]

CC[C@@H]1CN2CCc3cc(OC)c(OC)cc3[C@H]2C[C@@H]1C[C@@H]1NCCc2cc(O)c(OC)cc21
active: activity change, negative = inhibition [1] -117% [at 17.2 µM] | activity change, negative = inhibition [3] -126% [at 17.2 µM] | activity, negative = inhibition [4] -100% [at 17.2 µM]
inactive: Potency [5] > 20.6 µM | Potency [6] > 20.6 µM | Potency [19] | Potency [20]

C[C@@]12CC[C@H]3[C@@H](CCC4=C(O)C(=O)CC[C@]43C)[C@H]1CCC2=O
inactive: activity change, negative = inhibition [1] 4.24% [at 38 µM] | Potency [2] | activity change, negative = inhibition [3] -1.14% [at 38 µM] | Potency [5] > 46 µM | Potency [6] > 46 µM | Potency [19] | outcome [7] | outcome [8] | Potency [10] | Potency [12] | outcome [13] | outcome [14] | outcome [15] | outcome [16] | outcome [17] | outcome [18]

N[C@H](Cn1oc(=O)[nH]c1=O)C(=O)O
inactive: activity change, negative = inhibition [1] 0.495% [at 38 µM] | Potency [2] | activity change, negative = inhibition [3] -2.78% [at 38 µM] | activity, negative = inhibition [4] 6.66% [at 38 µM] | Potency [5] > 46 µM | Potency [6] > 46 µM | Potency [19] | outcome [7] | Potency [21] | Potency [22] | Potency [23]

CC(=O)OCC1=C(C(=O)[O-])N2C(=O)[C@@H](NC(=O)CCC[C@@H](N)C(=O)[O-])[C@@H]2SC1.[Zn+2]
inactive: activity change, negative = inhibition [1] 13.1% [at 38 µM] | Potency [2] | activity change, negative = inhibition [3] 1.01% [at 38 µM] | activity, negative = inhibition [4] -13.9% [at 38 µM] | Potency [5] > 46 µM | Potency [6] > 46 µM | Potency [19] | outcome [7] | outcome [8] | Potency [10] | outcome [11] | Potency [24] | Potency [12] | outcome [13] | outcome [14] | outcome [15] | outcome [16] | outcome [17] | outcome [18]
